Sampled rows, rich in hits. Any-hit rate of the full collection: about 4.7%.
TRHR agonist: qHTS for Small Molecule Agonists and Allosteric Enhancers of Human TRH Receptor: Primary Screen for Agonists. Thyrotropin-releasing hormone receptor (Homo sapiens), P34981. TRHR cells, calcium flux fluo-8, FDSS agonist mode. activation, % at 2 µM. 0.18% of 360,000 active. AID 493084, 2011
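Fluo-8-loaded TRHR cells; 10 s baseline, compound added, kinetic Ca2+ fluorescence read 1/s, agonist mode.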
TRHR enhancer: qHTS for Small Molecule Agonists and Allosteric Enhancers of Human TRH Receptor: Primary Screen for Enhancers; enhancement, % at 2 µM; 0.66% of 360,000 active; Thyrotropin-releasing hormone receptor (Homo sapiens), P34981; TRHR cells, fluo-8 calcium fluorescence, EC20 TRH enhancement; in the data active = enhancement above about 30%
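TRHR-expressing cells loaded with fluo-8 calcium dye were read kinetically (ex 480/em 530) during compound addition, then stimulated with an EC20 of TRH (10 nM final). Enhancement of the Gq-mediated intracellular calcium response was scored.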
D1 PAM: Potentiators of Human D1 Dopamine Receptor: qHTS; D(1A) dopamine receptor (Homo sapiens), P21728; HEK293 TREx D1 cells, calcium flux, dopamine EC20 potentiation; potentiation, % at 10 µM; 0.036% of 360,000 active; AID 504651, 2011; in the data active = potentiation above about 30%
Target sequence (P21728 whole entry, looked up): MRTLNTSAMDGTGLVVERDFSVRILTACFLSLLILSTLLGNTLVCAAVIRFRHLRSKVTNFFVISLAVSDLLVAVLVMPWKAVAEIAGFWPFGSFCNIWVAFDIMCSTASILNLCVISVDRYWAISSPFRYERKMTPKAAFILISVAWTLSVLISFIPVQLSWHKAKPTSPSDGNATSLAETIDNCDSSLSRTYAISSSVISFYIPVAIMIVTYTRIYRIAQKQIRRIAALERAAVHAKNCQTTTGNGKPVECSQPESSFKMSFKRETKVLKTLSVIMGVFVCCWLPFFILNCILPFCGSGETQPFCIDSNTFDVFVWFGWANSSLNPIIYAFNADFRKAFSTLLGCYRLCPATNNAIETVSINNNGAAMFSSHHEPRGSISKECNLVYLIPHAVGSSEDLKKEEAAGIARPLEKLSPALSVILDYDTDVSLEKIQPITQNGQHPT
D1 ag: Allosteric Agonists of the Human D1 Dopamine Receptor: qHTS | D(1A) dopamine receptor (Homo sapiens), P21728 | HEK293 T-REx D1 cells, calcium flux, agonist mode | activation, % at 2 µM | 1% of 360,000 active
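Tetracycline-induced HEK293 TREx D1 cells, force-coupled to calcium signalling, were dye-loaded with a no-wash calcium kit. Compound was pin-added after a 10 s baseline. Fluorescence was read kinetically at 1 cycle/s for 180 s, with calcium rises flagged as agonism.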
D1 antagonist: Antagonist of Human D 1 Dopamine Receptor: qHTS | D(1A) dopamine receptor (Homo sapiens), P21728 | HEK293 TREx D1 cells, calcium flux, dopamine EC80; hits give low values | activity change, negative = inhibition, % at 10 µM | 3.2% of 360,000 active | AID 504652, 2011; in the data active = activity change below about -30%
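After overnight tetracycline induction at 30 C, force-coupled D1 HEK293 cells took up a no-wash calcium dye at room temperature. Compounds were added and monitored 180 s, and the response to EC80 dopamine was then recorded.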
Of the large screens only hits and unclear results are named; the others gave an inactive call. Cut-off read from the data, not from the text of the source, unless noted: active = activation above about 30%; inactive = the rest.

CCOC(=O)Cc1csc(NC(=O)c2cc(C)c(C)s2)n1	D1 antagonist -34.7
Cc1ccc(-c2ccc(C3C(C#N)=C(N)Oc4n[nH]c(C)c43)o2)cc1 (stereo unspecified)	D1 antagonist -47.8
CCOC(=O)C(Cc1ccccc1)C(=O)NCc1ccccc1 (stereo unspecified)	none
CC(=O)Nc1ccc(C(=O)Nc2ccc3c(c2)N(C2CCCC2)C(=O)c2ccccc2S3)cc1	none
Cc1ccc(C)c2nc3sc(C(=O)N4CCOCC4)c(N)c3cc12	none
CC1=C(C(=O)N2CCN(c3cccc(Cl)c3)CC2)C2(CCCCC2)OC1=O	none
CCOC(=O)C1=C(O)C(=O)N(c2ccc(S(N)(=O)=O)cc2)C1c1ccc(Cl)cc1 (stereo unspecified)	D1 antagonist -38.3
CCCS(=O)(=O)N1CCN=C1SCc1ccc(C)cc1	none
O=c1[nH]c(=O)n(Cc2ccccc2)c2nc(-c3ccc(C(F)(F)F)cc3)n(CCO)c12	D1 antagonist -30.9
CCOc1ccc(NC(=O)Cc2csc(COc3cccc(C)c3)n2)cc1	none
Cc1c(C(=O)NCCc2ccc(Cl)cc2)sc2nc3n(c(=O)c12)CCC3	none
CC1CCCN(CCCOc2ccc(Cl)cc2Br)C1 (stereo unspecified)	D1 antagonist -51.7
COc1ccccc1C(=O)NC(=O)COC(=O)CNC(=O)c1ccccc1	none
Cn1c(=O)oc2cc(S(=O)(=O)N3CCC(C(=O)N4CCN(c5ccc(Cl)cc5)CC4)CC3)ccc21	none
O=C(NCc1ccc2c(c1)OCO2)c1nc(S(=O)(=O)Cc2ccccc2)ncc1Cl	none
O=C(CNS(=O)(=O)c1ccc(F)cc1)N1CCN(c2ccc(F)cc2)CC1	none
CCSCCOC(=O)C1=C(C)NC(=O)NC1c1ccc2c(c1)OCO2 (stereo unspecified)	TRHR enhancer 37
COc1ccc(N(CC(=O)Nc2cccc(OC)c2)S(=O)(=O)c2c(C)nn(C)c2C)cc1	none
CC(Sc1nc2ccccc2s1)C(=O)c1c(N)n(C)c(=O)n(C)c1=O (stereo unspecified)	D1 antagonist -42
Cc1cc(C(=O)NCC(C)(C)N2CCOCC2)c(C)o1	none
CC(=O)c1cccc(N=Nc2c(-c3ccccc3)[nH]n(-c3ccccc3)c2=O)c1	D1 antagonist -31
COC(=O)c1ccccc1NC(=O)c1nc(S(=O)(=O)Cc2ccccc2)ncc1Cl	none
S=C(NCc1ccncc1)Nc1cc(Cl)cc(Cl)c1	D1 antagonist -31
CCCOC1CCCN(C(=O)c2ccc(OC3CCN(C(=O)CCOC)CC3)cc2)C1 (stereo unspecified)	none
O=C(O)c1cc(-n2c(/C=C\c3ccc(F)cc3)nc3ccccc3c2=O)ccc1Cl	D1 antagonist -32
CCN(CC)CC#CCC(O)(c1ccccc1)c1ccc(Br)cc1 (stereo unspecified)	D1 ag 32.2, D1 antagonist -39.7
O=C(O)c1ccc(Cn2cnc3sc4c(c3c2=O)CCCC4)cc1	none
CC1CCCCC12NC(=O)N(CC(=O)OCc1cccc(F)c1)C2=O (stereo unspecified)	none
COC(=O)CCC(C)N1CCC(Oc2ccc(C(=O)N3CCCC3)cc2)CC1 (stereo unspecified)	D1 antagonist -30
O=C(N/N=C/c1cc(Br)cc(Br)c1O)c1ccncc1	D1 ag 54
COc1ccc(NS(=O)(=O)c2cccc(C(=O)OCC(=O)N3CCN(c4ccc(OC)cc4)CC3)c2)cc1	D1 antagonist -69
COc1cc(NC(=O)CCCN2C(=O)CCn3nc(-c4cn(C)c5ccccc45)cc32)cc(OC)c1	none
COc1ccc(N2CC(O)(c3ccc(F)cc3)[N+]3=C2CCCC3)cc1 (stereo unspecified)	none
COCCCn1c(=O)/c(=C\c2ccc(OC(F)F)c(OC)c2)s/c1=C(/C#N)C(N)=O	D1 antagonist -44
Cc1ccc(NC(=O)Cn2cc3c(n2)CCCCC3)cc1	D1 ag 40
C=CCn1c(SCc2ccccc2)nc(O)cc1=O	none
O=C(Nc1ccc(F)cc1)c1ncn(-c2ccccc2)n1	none
CC(C)c1ccc(NC(=O)C(Cc2ccccc2)NS(=O)(=O)c2ccc3c(c2)CCC(=O)N3)cc1 (stereo unspecified)	none
O=c1[nH]c2ccc(S(=O)(=O)N3CCN(S(=O)(=O)c4ccc5c(c4)OCCO5)CC3)cc2[nH]c1=O	none
CCCNc1c(F)c(F)c2c(C)c3ccccc3nc2c1F	TRHR agonist 34, D1 ag 41
COc1ccc(N2C(=O)C3CCCN3C2=O)cc1 (stereo unspecified)	D1 antagonist -34
O=c1oc2ccccc2cc1-c1cn2cc(Cc3ccc(Br)cc3)sc2n1	D1 ag 45
C=CCNC(=O)c1ccc(CN2CCC(Cc3ccccc3)CC2)cc1	D1 antagonist -58
Cc1ccc([N+](=O)[O-])cc1NC(=O)Nc1cccc(F)c1	D1 antagonist -51
CSc1nn(CC(=O)Nc2cc(C)ccc2C)c(N)c1S(=O)(=O)c1ccccc1	none
CCc1ccc(CNC(=O)CN2CCSc3ccccc32)cc1	none
O=C(NCc1ccc2c(c1)OCO2)c1nc(S(=O)(=O)Cc2ccccc2F)ncc1Cl	D1 antagonist -49
CCOC(=O)C1C(c2cccc(Cl)c2Cl)NC(=O)NC1(O)C(F)(F)F (stereo unspecified)	D1 antagonist -59
O=C(c1ccc(F)cc1)C1CCN(CCn2c(=S)[nH]c3ccccc3c2=O)CC1	D1 antagonist -79
CCOC(=O)C(Cc1ccccc1)C(=O)Nc1ccc(NC(=O)C(Cc2ccccc2)C(=O)OCC)cc1 (stereo unspecified)	none
Cc1cccc(CCNC(=O)CN(C)S(=O)(=O)c2ccc3c(c2)c(=O)n(C)c(=O)n3C)c1	none
CC1CCN(CCNC(=O)CN(C)S(=O)(=O)c2cccc3nsnc23)CC1	D1 antagonist -31.0
COc1cc(OC)c(NC(=O)CCCn2nc(C)c3sc4ccccc4c3c2=O)cc1Cl	D1 antagonist -71
CC(=O)OCc1ccccc1Sc1ccccc1C(=O)NCc1ccccc1	D1 antagonist -45
O=C(Nc1ccc(Cl)c(Cl)c1)N1CCCCCC1	none
O=[N+]([O-])c1ccccc1/C=C/CN1CCCCC1	none
CCc1c(C)nc2nc(-c3ccccc3)nn2c1NCc1ccc(C)cc1	none
COc1ccc(CCC(=O)NNC(=O)c2ccc(F)cc2)cc1	D1 antagonist -30
Cc1ccc(-c2nc3ccccn3c2Nc2ccc3c(c2)OCO3)cc1	none
O=S1(=O)c2cccc3cccc(c23)N1CCBr	none

Screening data as filed in PubChem BioAssay.
